# Results filed as inconclusive are left out. A call without a number means that no potency is given here. Active and inactive are the calls of the source. Unless noted, calls follow the shape of the dose curve; as a rule, active = well fitted curve in the direction sought with a large enough effect; inconclusive = small, poorly fitted or top-dose-only effect, or another doubt; inactive = no such curve, though single readings can be large; an effect the other way counts as inactive or inconclusive.
# Columns and labels:
# [1] = biological target: ATPase family AAA domain-containing protein 5 (Homo sapiens) (UniProt Q96QE3); assay: Validation screen for small molecules that inhibit ELG1-dependent DNA repair in human embryonic kidney (HEK293T) cells expressing luciferase-tagged ELG1 (AID 493107); also: nearly all actives have a fitted effect of over 70% in size; also: potency is read from the fitted curve at half-maximal effect
# How it was run: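 Compounds reducing 5-fluorouridine-driven ELG1-luciferase signal in HEK293T cells were scored; exposure lasted 16 hr at 37 °C with luminescence detected via ONE-Glo.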
# [2] = biological target: Thyrotropin-releasing hormone receptor (Homo sapiens) (UniProt P34981); assay: qHTS for Small Molecule Agonists and Allosteric Enhancers of Human TRH Receptor: Validation Screen for Agonists (AID 493127;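 active = calcium activation more than 3 SD above the typical response in the agonist read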;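 also: intracellular calcium rise by fluo-8 fluorescence before TRH EC20 addition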); conditions: TRH receptor agonist cell assay; at 2 µM; stronger effect = higher value
# How it was run: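 Kinetic fluorescence assay of agonist-induced calcium release: overnight-plated TRHR cells, room-temperature fluo-8 loading, baseline then compound addition with per-second reads.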
# [3] = Nrf2 qHTS screen for inhibitors: Validation (AID 493153; active = well fitted inhibition curve with a large enough effect in the main read-out, with a control signal flat, not every such curve was filed as active; also: potency is read from the fitted curve at half-maximal effect); conditions: Potency: luciferase luminescence; viability change: measured here: cytotoxicity max response
# How it was run: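 In this counterscreened reporter format, each well gives two signals: CellTiter-Fluor fluorescence for cytotoxicity and ARE-luciferase luminescence for Nrf2 function. A549 ARE_Fluc cells in 5% FBS OPTI-MEM were exposed to compound titrations for 18-24 h.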
# [4] = qHTS for Inhibitors of Cell Surface uPA Generation: Validation Assay (AID 493164);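 also: RAW 264.7 macrophage cells exposed to compound for 18 h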
# How it was run: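 Compounds are titrated over seven points (2.45 nM–38.3 uM final) onto pre-plated RAW 264.7 cells and incubated for 18 h. Retained intracellular ATP, measured with ATP-Lite, indicates blocked lethal factor entry.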
# [5] = biological target: Galactokinase (Homo sapiens) (UniProt P51570); assay: qHTS Validation Assay for Inhibitors of Human Galactokinase (GALK) (AID 493189)
# How it was run: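 Compounds were pin-transferred into ATP buffer, then GALK-galactose mix was added (final 5 nM enzyme, 100 uM galactose, 35 uM ATP). After 1 h at room temperature, remaining ATP was measured luminescently.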
# [6] = Validation screen for small molecules that induce DNA re-replication in SW480 colon adenocarcinoma cells (AID 504364)
# How it was run: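 Hoechst-stained SW480 nuclei, imaged at 405 nm excitation after 48 hr compound exposure, were counted for elevated DNA content as the re-replication signal.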
# [7] = biological target: Peptidyl-prolyl cis-trans isomerase NIMA-interacting 1 (Homo sapiens) (UniProt Q13526); assay: qHTS Validation Assay to Find Inhibitors of Pin1 (AID 504536; active = well fitted inhibition curve with a large enough effect in the polarisation, with a control signal flat, not every such curve was filed as active; the % refers to the polarisation)
# How it was run: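 Fluorescence polarization competition: compounds (titration) displace HiFluor-488-labeled Pin1-1b peptide from Pin1 (0.3 uM final) in pH 7.5 HEPES buffer with DTT, 10 min at room temperature; %Activity normalized to no-enzyme wells, curves fitted.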
# [8] = biological target: Phosphoglycerate kinase, glycosomal (Trypanosoma brucei brucei) (UniProt P07378); assay: qHTS Validation Assay to Find Inhibitors of Phosphoglycerate Kinase (AID 504547)
# How it was run: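 Luminescence end-point (Kinase-Glo Plus, 10 min) after a 60 min room-temperature coupled reaction. GAPDH at 100nM final supplies 1,3-BPG to PGK. Buffer: 100mM TEA pH 7.6, 5mM MgCl2, 0.01% Tween-20. Wells lacking PGK served as controls.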
# [9] = biological target: phosphoglycerate mutase (Leishmania major) (UniProt Q4Q090); assay: qHTS Validation Assay to Find Inhibitors of Phosphoglycerate Mutase (AID 504548);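 also: end-point luminescence from Kinase-GloPlus after the PGAM reaction; series mostly up to about 58 µM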
# How it was run: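 L. major PGAM (1.25nM final) was added to substrate buffer and pinned compound, incubated 45 minutes at room temperature, then Kinase-GloPlus added; luminescence read after 10 minutes. Buffer: 100 mM TEA pH 7.6, 5 mM MgCl2, 0.01% Tween-20.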
# [10] = biological target: Ubiquitin carboxyl-terminal hydrolase 1 (Homo sapiens) (UniProt O94782); assay: Inhibitors of USP1/UAF1: Pilot qHTS (AID 504865);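 also: rhodamine fluorescence freed from ubiquitin-rhodamine substrate followed over time; top concentration of the series differs between compounds; nearly all actives have a fitted effect of over 35% in size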
# How it was run: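 Kinetic fluorescence assay: 1nM USP1/UAF1, 15 min compound preincubation, then 150nM Ub-Rho; 480/540 nm.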
# Chain of ATPase family AAA domain-containing protein 5 (Homo sapiens) (Q96QE3 whole entry, looked up, the tested form may be a part): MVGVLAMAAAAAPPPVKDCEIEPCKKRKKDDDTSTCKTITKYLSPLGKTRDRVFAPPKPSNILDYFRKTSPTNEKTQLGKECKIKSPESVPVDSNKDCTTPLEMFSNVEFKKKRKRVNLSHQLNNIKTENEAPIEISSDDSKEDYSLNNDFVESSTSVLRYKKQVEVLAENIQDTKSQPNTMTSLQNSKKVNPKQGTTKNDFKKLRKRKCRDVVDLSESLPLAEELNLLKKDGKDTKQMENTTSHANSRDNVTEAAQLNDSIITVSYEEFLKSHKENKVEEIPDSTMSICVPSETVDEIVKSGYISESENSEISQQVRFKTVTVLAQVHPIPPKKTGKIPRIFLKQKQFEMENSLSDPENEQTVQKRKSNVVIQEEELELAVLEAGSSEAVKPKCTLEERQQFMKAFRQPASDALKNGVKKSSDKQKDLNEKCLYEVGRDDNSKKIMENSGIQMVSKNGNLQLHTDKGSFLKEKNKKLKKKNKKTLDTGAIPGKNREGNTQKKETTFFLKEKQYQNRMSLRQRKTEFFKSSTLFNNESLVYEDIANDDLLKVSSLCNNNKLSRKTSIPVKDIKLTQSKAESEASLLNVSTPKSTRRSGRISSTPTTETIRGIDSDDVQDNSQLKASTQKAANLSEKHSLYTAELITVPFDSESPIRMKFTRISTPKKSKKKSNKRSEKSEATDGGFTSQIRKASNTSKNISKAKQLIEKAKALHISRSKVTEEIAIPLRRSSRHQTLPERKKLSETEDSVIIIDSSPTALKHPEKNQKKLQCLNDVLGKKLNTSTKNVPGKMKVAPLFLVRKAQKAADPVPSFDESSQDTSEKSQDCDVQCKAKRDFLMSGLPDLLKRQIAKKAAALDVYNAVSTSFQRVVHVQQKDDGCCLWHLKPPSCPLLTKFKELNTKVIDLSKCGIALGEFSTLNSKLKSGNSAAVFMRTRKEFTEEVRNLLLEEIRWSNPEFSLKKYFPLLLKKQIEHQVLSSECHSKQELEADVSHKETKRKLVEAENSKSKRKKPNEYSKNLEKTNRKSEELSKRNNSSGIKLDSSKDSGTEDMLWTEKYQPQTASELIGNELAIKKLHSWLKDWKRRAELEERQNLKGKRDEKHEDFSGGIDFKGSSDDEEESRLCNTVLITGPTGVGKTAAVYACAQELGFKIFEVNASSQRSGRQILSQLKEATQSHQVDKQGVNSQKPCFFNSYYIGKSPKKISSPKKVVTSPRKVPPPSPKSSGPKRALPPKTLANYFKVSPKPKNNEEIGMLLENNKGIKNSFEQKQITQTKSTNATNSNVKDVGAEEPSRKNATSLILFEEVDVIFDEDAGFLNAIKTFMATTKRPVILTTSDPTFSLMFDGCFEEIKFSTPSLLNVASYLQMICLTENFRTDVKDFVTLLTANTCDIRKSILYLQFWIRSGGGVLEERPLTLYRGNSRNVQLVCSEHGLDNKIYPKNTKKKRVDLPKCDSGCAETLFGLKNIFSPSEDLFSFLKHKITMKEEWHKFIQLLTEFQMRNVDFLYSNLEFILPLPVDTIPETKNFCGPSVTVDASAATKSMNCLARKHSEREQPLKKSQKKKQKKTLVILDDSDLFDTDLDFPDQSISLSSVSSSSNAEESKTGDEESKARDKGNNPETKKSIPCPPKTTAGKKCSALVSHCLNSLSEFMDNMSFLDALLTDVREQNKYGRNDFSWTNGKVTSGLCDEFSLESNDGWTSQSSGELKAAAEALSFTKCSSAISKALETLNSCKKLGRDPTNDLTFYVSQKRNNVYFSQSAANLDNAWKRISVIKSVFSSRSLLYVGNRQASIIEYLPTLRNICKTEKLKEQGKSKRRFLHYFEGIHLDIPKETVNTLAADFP
# Chain of Galactokinase (Homo sapiens) (P51570 whole entry, looked up): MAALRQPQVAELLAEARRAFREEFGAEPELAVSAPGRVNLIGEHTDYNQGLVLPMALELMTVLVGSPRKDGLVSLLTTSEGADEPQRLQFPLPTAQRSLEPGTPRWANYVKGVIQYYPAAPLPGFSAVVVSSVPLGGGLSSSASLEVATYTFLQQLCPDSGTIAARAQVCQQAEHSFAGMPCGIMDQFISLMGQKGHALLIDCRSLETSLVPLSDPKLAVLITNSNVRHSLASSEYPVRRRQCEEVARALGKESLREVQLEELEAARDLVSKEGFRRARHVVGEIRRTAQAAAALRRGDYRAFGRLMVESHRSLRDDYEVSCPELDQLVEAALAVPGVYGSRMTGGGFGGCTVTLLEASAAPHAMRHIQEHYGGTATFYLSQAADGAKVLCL
# Chain of Phosphoglycerate kinase, glycosomal (Trypanosoma brucei brucei) (P07378 whole entry, looked up): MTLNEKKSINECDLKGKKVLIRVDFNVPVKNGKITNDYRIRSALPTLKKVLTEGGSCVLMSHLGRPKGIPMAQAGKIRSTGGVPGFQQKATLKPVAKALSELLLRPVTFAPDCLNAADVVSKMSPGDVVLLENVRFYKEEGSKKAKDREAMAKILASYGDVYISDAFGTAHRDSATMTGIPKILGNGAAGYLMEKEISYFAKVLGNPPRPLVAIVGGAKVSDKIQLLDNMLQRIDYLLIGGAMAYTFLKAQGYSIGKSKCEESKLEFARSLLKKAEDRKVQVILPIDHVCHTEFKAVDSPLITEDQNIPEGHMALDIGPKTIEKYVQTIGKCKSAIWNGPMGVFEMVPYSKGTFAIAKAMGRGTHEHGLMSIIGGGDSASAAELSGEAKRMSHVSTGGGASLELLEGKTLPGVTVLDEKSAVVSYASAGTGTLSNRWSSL
# Chain of Ubiquitin carboxyl-terminal hydrolase 1 (Homo sapiens) (O94782 whole entry, looked up): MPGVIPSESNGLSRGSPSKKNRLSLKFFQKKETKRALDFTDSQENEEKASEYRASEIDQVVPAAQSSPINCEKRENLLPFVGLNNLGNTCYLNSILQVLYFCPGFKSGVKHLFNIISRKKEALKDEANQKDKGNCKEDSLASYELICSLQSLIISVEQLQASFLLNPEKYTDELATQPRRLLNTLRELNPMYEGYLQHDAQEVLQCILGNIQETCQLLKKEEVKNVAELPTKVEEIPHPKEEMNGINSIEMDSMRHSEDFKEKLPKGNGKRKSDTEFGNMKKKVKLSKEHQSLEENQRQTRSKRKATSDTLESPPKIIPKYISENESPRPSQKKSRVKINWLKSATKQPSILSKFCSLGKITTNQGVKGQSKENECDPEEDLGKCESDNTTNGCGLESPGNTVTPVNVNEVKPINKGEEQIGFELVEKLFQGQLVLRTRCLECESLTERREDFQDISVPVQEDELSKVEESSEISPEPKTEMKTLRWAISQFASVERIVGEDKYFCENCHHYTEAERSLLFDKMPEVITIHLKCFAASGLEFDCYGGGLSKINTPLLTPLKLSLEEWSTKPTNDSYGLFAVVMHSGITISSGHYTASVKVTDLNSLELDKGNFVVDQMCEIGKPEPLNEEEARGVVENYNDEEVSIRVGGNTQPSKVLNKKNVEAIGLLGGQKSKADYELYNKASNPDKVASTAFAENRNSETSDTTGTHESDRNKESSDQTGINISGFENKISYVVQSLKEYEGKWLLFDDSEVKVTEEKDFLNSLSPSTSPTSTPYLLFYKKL
# Chain of Peptidyl-prolyl cis-trans isomerase NIMA-interacting 1 (Homo sapiens) (Q13526 whole entry, looked up): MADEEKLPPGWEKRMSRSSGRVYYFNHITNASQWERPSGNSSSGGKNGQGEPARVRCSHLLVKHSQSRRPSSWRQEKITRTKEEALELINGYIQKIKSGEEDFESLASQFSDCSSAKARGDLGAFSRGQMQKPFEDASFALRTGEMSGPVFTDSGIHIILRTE
# Chain of Thyrotropin-releasing hormone receptor (Homo sapiens) (P34981 whole entry, looked up): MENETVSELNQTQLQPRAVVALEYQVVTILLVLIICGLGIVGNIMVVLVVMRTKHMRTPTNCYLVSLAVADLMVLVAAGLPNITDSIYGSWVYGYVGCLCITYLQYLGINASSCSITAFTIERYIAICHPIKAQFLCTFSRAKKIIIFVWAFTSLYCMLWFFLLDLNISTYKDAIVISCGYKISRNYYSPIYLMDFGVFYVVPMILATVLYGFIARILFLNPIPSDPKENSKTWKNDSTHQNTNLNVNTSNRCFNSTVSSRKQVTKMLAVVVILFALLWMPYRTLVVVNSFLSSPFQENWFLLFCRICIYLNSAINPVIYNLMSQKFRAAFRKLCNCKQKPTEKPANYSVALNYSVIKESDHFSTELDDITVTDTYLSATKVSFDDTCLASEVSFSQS
# Chain of phosphoglycerate mutase (Leishmania major) (Q4Q090 1-553): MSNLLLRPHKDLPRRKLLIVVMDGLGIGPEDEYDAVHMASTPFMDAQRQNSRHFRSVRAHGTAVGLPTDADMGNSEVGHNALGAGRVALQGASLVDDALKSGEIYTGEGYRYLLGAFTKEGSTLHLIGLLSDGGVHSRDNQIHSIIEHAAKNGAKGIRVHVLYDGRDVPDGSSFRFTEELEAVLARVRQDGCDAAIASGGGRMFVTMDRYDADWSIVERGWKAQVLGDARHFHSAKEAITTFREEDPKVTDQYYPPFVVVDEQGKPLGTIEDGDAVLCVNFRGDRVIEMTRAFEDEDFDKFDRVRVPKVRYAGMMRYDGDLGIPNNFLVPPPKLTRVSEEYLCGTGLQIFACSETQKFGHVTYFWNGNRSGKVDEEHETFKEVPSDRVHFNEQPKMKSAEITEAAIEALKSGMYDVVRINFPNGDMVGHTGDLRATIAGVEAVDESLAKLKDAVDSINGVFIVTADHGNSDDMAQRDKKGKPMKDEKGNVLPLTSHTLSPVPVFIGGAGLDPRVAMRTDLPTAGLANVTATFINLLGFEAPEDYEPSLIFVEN
SMILES,Potency [1],activation [2],Potency [3],viability change [3],outcome [4],outcome [5],outcome [6],outcome [7],outcome [8],outcome [9],Potency [10]
NCCc1ccc(O)c(O)c1,inactive,1% (inactive),inactive,1.72%,inactive,inactive,inactive,inactive,inactive,–,–
Cn1cnc([N+](=O)[O-])c1Sc1ncnc2nc[nH]c12,inactive,0.875% (inactive),inactive,-10.4%,inactive,inactive,inactive,inactive,inactive,inactive,inactive
NC[C@H](O)c1ccc(O)c(O)c1,inactive,–,inactive,3.52%,inactive,inactive,inactive,inactive,–,inactive,–
Cc1ccc(N(CC2=NCCN2)c2cccc(O)c2)cc1,–,–,inactive,4.38%,inactive,inactive,inactive,inactive,inactive,inactive,–
Nc1nc2c(ncn2COCCO)c(=O)[nH]1,inactive,–,inactive,-1.37%,inactive,inactive,inactive,inactive,inactive,inactive,–
Nc1nc2ccc(OC(F)(F)F)cc2s1,–,–,inactive,-4.99%,inactive,inactive,inactive,inactive,inactive,inactive,–
NNCCc1ccccc1,–,1.5% (inactive),inactive,2.04%,inactive,inactive,inactive,inactive,inactive,inactive,–
CCn1cc(C(=O)O)c(=O)c2cc(F)c(N3CCNC(C)C3)c(F)c21 (stereo unspecified),inactive,–,inactive,-3.76%,inactive,inactive,inactive,–,inactive,inactive,–
C#Cc1cccc(Nc2ncnc3cc(OCCOC)c(OCCOC)cc23)c1,–,–,–,–,–,–,–,–,–,–,inactive
OC(CCN1CCCCC1)(c1ccccc1)C1CC2C=CC1C2 (stereo unspecified),inactive,–,inactive,-8.46%,inactive,–,–,inactive,inactive,inactive,inactive
Cc1cccc(-c2[nH]c(C(C)(C)C)nc2-c2ccc3nccnc3c2)n1,–,–,–,–,inactive,–,–,inactive,inactive,inactive,–
CC(=O)Oc1ccccc1C(=O)O,inactive,–,inactive,-7.95%,inactive,inactive,inactive,inactive,inactive,inactive,inactive
O=c1n(CCCN2CCN(c3cccc(Cl)c3)CC2)nc2ccccn12,inactive,–,inactive,-3.91%,inactive,inactive,inactive,inactive,inactive,inactive,inactive
Cc1[nH]c(=O)c(C#N)cc1-c1ccc2nccn2c1,–,0.25% (inactive),inactive,7.27%,inactive,inactive,inactive,inactive,inactive,inactive,–
O=C(O)COCCN1CCN(C(c2ccccc2)c2ccc(Cl)cc2)CC1 (stereo unspecified),inactive,–,inactive,1.19%,inactive,–,–,inactive,inactive,inactive,–
CCOC(=O)N1CCC(=C2c3ccc(Cl)cc3CCc3cccnc32)CC1,–,-10.4% (inactive),–,–,inactive,inactive,–,inactive,inactive,inactive,–
CNC[C@H](O)c1cccc(O)c1,inactive,–,inactive,-8.68%,inactive,inactive,inactive,inactive,inactive,inactive,inactive
NC(=O)c1cnccn1,–,0.688% (inactive),inactive,-0.821%,inactive,inactive,inactive,inactive,inactive,inactive,inactive
CC(C)NCC(O)COc1ccc(COCCOC(C)C)cc1 (stereo unspecified),–,-0.25% (inactive),inactive,3.25%,inactive,inactive,inactive,inactive,inactive,inactive,–
CN1CCN(CCCN2c3ccccc3Sc3ccc(C(F)(F)F)cc32)CC1,–,–,–,–,inactive,inactive,inactive,inactive,inactive,inactive,–
N[C@@H]1CONC1=O,inactive,–,inactive,10.9%,inactive,inactive,inactive,inactive,inactive,inactive,–
O=C(Nc1nc2ccccc2n1CCN1CCOCC1)c1cccc([N+](=O)[O-])c1,8.2 µM (active),–,–,–,inactive,–,–,inactive,inactive,inactive,–
CCCC(CCC)C(=O)O,–,0.688% (inactive),inactive,2.98%,inactive,inactive,inactive,inactive,inactive,inactive,–
CCCCNc1cc(C(=O)O)cc(S(N)(=O)=O)c1Oc1ccccc1,–,1.31% (inactive),inactive,10.1%,inactive,inactive,inactive,inactive,inactive,inactive,–
Cc1oncc1C(=O)Nc1ccc(C(F)(F)F)cc1,–,–,inactive,0.653%,inactive,inactive,inactive,inactive,inactive,inactive,–
Nc1ncnc2nc(-c3ccc(N4CCOCC4)nc3)cc(-c3cccc(Br)c3)c12,4.11 µM (active),–,–,–,inactive,–,–,inactive,inactive,inactive,–
Cc1cc2c(C(C)C)c(O)c(O)c(C=O)c2c(O)c1-c1c(C)cc2c(C(C)C)c(O)c(O)c(C=O)c2c1O,–,–,–,–,inactive,–,–,–,–,–,–
C[C@]12CCC(=O)C=C1CC[C@@H]1[C@@H]2[C@@H](O)C[C@@]2(C)[C@H]1CC[C@]2(O)C(=O)CO,–,–,0.0731 µM (active),-7.36%,inactive,–,–,inactive,inactive,inactive,–
CCOC(=O)C1=C[C@]2(CC)CCCN3CCc4c(n1c1ccccc41)[C@@H]32,–,0.0625% (inactive),inactive,-5.34%,inactive,inactive,inactive,inactive,inactive,inactive,–

# Source: PubChem BioAssay (NCATS)
